Reference: the supplement of paper PMC13380429

Legend:
[1] = test system: Vero E6 infected with SARS-CoV-2; experiment: morphology score (similarity to uninfected cells); higher = more like uninfected cells; conditions: 24 h
[2] = test system: Vero E6 infected with SARS-CoV-2; experiment: SARS-CoV-2 infection rate relative to infected DMSO; higher = more infection, active = 60 or less; conditions: 24 h

Structure (SMILES): COC(=O)C1=C(C)NC(C)=C(C(=O)OCCN(C)Cc2ccccc2)C1c1cccc([N+](=O)[O-])c1 (configuration not stated) [nicardipine] (10 µM)
- morphology score [1]: 0.0181
- SARS-CoV-2 infection rate [2]: 103% (inactive)

Structure (SMILES): O=C(NCCN1CCCCC1)c1ccc(I)cc1 [N-[2-(piperidinylamino)ethyl]-4-iodobenzamide] (10 µM)
- morphology score [1]: 0.317
- SARS-CoV-2 infection rate [2]: 91.5% (inactive)

Structure (SMILES): FC(F)(F)c1ccc(CNc2ccc(Cc3c[nH]c4ncc(Cl)cc34)cn2)cn1 [pexidartinib] (10 µM)
- morphology score [1]: 0.473
- SARS-CoV-2 infection rate [2]: 77.5% (inactive)

Structure (SMILES): O=C(O)CNC(=O)C1C(=O)N(C2CCCCC2)C(=O)N(C2CCCCC2)C1=O [daprodustat] (10 µM)
- morphology score [1]: 0.206
- SARS-CoV-2 infection rate [2]: 81.5% (inactive)

Structure (SMILES): Cc1c(-c2ccc(O)cc2)n(Cc2ccc(OCCN3CCCCCC3)cc2)c2ccc(O)cc12 [bazedoxifene] (0.833333 µM)
- morphology score [1]: 0.201
- SARS-CoV-2 infection rate [2]: 101% (inactive)

Structure (SMILES): O=C(O)[C@@H]1C[C@@H](C2CCCCC2)CN1C(=O)CP(=O)(O)CCCCc1ccccc1 [fosinoprilat] (10 µM)
- morphology score [1]: 0.0775
- SARS-CoV-2 infection rate [2]: 100% (inactive)

Structure (SMILES): O=C1c2ccc(Nc3ccc(F)cc3F)cc2CCc2ccc(OC[C@H](O)CO)cc21 [skepinone-L] (10 µM)
- morphology score [1]: -0.053
- SARS-CoV-2 infection rate [2]: 113% (inactive)

Structure (SMILES): O=C(c1ccc(F)c(F)c1Nc1ccc(I)cc1F)N1CC(O)([C@@H]2CCCCN2)C1 [cobimetinib] (0.833333 µM)
- morphology score [1]: -0.272
- SARS-CoV-2 infection rate [2]: 116% (inactive)

Structure (SMILES): CC(=O)NCCc1c[nH]c2ccccc12 [N-acetyltryptamine] (10 µM)
- morphology score [1]: 0.0383
- SARS-CoV-2 infection rate [2]: 94.5% (inactive)

Structure (SMILES): COc1ccc(-c2csc(NC(=O)[C@H]3CCCCN3S(=O)(=O)c3ccc(C)cc3)n2)cc1 (10 µM)
- morphology score [1]: 0.424
- SARS-CoV-2 infection rate [2]: 61.5% (inactive)

Structure (SMILES): COc1cc(COc2cc(N)c(Cl)cc2C(=O)CCC2CCN(CCNS(C)(=O)=O)CC2)cc(OC)c1 (0.833333 µM)
- morphology score [1]: 0.265
- SARS-CoV-2 infection rate [2]: 102% (inactive)

Structure (SMILES): C[C@@H](CN1CC(=O)NC(=O)C1)N1CC(=O)NC(=O)C1 [dexrazoxane] (10 µM)
- morphology score [1]: 0.0659
- SARS-CoV-2 infection rate [2]: 97% (inactive)

Structure (SMILES): N[C@]1(C(=O)O)CC[C@@H](C(=O)O)C1 (10 µM)
- morphology score [1]: 0.188
- SARS-CoV-2 infection rate [2]: 82% (inactive)

Structure (SMILES): Cc1ccc(NC(=O)c2cccc(C(C)(C)C#N)c2)cc1Nc1ccc2ncn(C)c(=O)c2c1 (0.833333 µM)
- morphology score [1]: -0.0585
- SARS-CoV-2 infection rate [2]: 93.5% (inactive)

Structure (SMILES): CC(C)(C)NC(=O)N[C@H](C(=O)N1C[C@H]2[C@@H]([C@H]1C(=O)NC(CC1CCC1)C(=O)C(N)=O)C2(C)C)C(C)(C)C (some centres not stated) [Boceprevir] (10 µM)
- morphology score [1]: 0.133
- SARS-CoV-2 infection rate [2]: 100% (inactive)

Structure (SMILES): COc1cc2c(cc1OC)[C@@H]1Cc3ccc(OC)c(OC)c3CN1CC2 [rotundine] (10 µM)
- morphology score [1]: 0.0444
- SARS-CoV-2 infection rate [2]: 110% (inactive)

Structure (SMILES): CSc1ccc2c(c1)[C@H](N1CCN(C)CC1)Cc1ccccc1S2 (racemic) [metitepine] (0.833333 µM)
- morphology score [1]: -0.0536
- SARS-CoV-2 infection rate [2]: 112% (inactive)

Structure (SMILES): C[C@H]1NC(=O)NC1=O [5-methylhydantoin-(D)] (10 µM)
- morphology score [1]: 0.121
- SARS-CoV-2 infection rate [2]: 102% (inactive)

Structure (SMILES): COc1cc(N2CCOCC2)ccc1Nc1ncc(Cl)c(Nc2ccccc2NS(C)(=O)=O)n1 (10 µM)
- morphology score [1]: -0.034
- SARS-CoV-2 infection rate [2]: 103% (inactive)

Structure (SMILES): O=C(O)/C=C/c1ccc(-c2ccc(O)c(C34CC5CC(CC(C5)C3)C4)c2)cc1 [adarotene] (10 µM)
- morphology score [1]: 0.00299
- SARS-CoV-2 infection rate [2]: 100% (inactive)

Structure (SMILES): N#Cc1ccc(-c2ccc(S(=O)(=O)Nc3cccc(N)n3)cc2)cc1 (10 µM)
- morphology score [1]: -0.0328
- SARS-CoV-2 infection rate [2]: 120% (inactive)
